DAX1 inh: NR0B1 (DAX1) inhibition. P51843. HEK293 Gal4-DAX1 luciferase reporter, luminescence. inhibition, % at 6.75 µM. actives 0.99% (n = 340,000);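 active = inhibition above the mean over all tested compounds plus 3 SD, cut at about 4.2% in these data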;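 also: inhibition shows as a rise in luminescence from relieved DAX1 repression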
AHR activator: activators of human aryl hydrocarbon receptor | P35869 | AHR-responsive luciferase reporter cells, luminescence | activation, % at 5 µM | actives 2.5% (n = 320,000); in the data active = activation above about 47%
Target sequence (P35869 whole entry, looked up): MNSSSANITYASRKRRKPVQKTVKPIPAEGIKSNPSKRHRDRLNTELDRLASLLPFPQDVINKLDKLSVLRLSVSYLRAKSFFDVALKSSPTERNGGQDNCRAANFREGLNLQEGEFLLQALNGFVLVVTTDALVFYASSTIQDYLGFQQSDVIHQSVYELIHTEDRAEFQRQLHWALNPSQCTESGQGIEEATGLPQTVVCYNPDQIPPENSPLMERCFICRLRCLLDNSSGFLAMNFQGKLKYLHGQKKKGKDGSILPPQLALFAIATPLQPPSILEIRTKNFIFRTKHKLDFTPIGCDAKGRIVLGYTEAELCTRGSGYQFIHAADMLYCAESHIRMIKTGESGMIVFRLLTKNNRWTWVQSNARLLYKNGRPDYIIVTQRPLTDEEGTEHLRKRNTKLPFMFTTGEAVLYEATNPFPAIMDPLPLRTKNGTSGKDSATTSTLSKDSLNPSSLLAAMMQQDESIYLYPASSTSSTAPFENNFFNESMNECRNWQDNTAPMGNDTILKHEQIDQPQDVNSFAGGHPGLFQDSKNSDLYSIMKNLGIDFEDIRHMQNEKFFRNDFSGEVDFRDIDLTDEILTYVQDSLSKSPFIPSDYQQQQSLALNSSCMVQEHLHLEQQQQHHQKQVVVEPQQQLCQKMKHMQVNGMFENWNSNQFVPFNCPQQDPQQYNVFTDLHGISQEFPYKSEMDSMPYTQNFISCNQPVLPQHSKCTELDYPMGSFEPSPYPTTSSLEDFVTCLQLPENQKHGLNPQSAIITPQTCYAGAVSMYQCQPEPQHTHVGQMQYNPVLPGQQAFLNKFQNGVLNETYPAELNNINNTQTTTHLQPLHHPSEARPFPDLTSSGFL
FXN GAA850 act: increases GAA850 frataxin promoter reporter activity; HEK293 lucGAA850 FXN promoter luciferase reporter, 24 h; percent of 10 µM SAHA response; AID 540364; actives 0.56% (n = 360,000); activation, % at 6 µM;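 active = activation above the average of all compounds screened plus 3 SD, cutoff fixed separately per campaign, cut at about 7.5% in these data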
HSF-1 act: increases HSF-1 driven luciferase reporter signal. NIH3T3-HGL HSF-1 luciferase reporter, MG132, 8 h; 100% = twice DMSO control signal. AID 504408. actives 1.7% (n = 300,000). activation, % at 9 µM;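 active = mean replicate activation of at least 50% with a set share of replicates each reaching 50%; inconclusive = only one of those two conditions met; inactive = mean below 50% and too few replicates reaching it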
HSF1 inh: HSF1 inhibition; activity change, negative = inhibition, % at 7.5 µM (by protocol); NIH3T3-HGL HSE-luciferase, MG132-induced, luminescence 8 h; hits give low values; actives 0.77% (n = 300,000); AID 2098;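 active = more than half of replicate wells show activity change below -50%, luminescence cut by over half; inconclusive = some wells, but at most half, below -50%; inactive = no replicate well below -50%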;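 also: luciferase reports HSF-1 transcriptional activity via heat shock element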
Hits are given with their value; - = inactive; ? = inconclusive; . = not tested or not shown. Only some compounds are listed: those with a hit (about 5.4% of all), similar ones and a draw of the others.

SMILES	DAX1 inh	AHR activator	FXN GAA850 act	HSF-1 act	HSF1 inh
COc1ccc(/C=C/C(=O)NNC(=O)C(C)Oc2ccccc2F)cc1OC (stereo not given)	-	-	-	.	.
CCOc1ccccc1NC(=S)N1CCC(NC(=O)C(C)(C)C)CC1	5.0	-	-	-	-
O=[N+]([O-])c1ccc(Sc2nnnn2-c2ccccc2)nc1	.	.	.	-	-
COc1cccc(-c2nnc(SCc3nc4ccccc4s3)n2C)c1	-	-	-	64.1	-
Oc1ccc2ccccc2c1CN1CCOCC1	-	-	-	82.8	-
CCOc1nc(Nc2ccccc2F)nc(OCC)n1	-	-	-	-	-
c1ccc2oc(SCc3nc4ccccc4s3)nc2c1	4.4	-	-	67	-
COc1cc(N=Nc2ccccc2C(=O)O)ccc1O	-	-	-	-	-
Cc1cccn2c(=O)c(C=NCc3ccco3)c(Nc3ccc(SC(F)F)cc3)nc12	-	49	-	-	-
Cc1occc1C(=O)N/N=C/c1cccc2ccccc12	-	-	-	63	-
COc1ccc(-c2cc3cc(OC)c(OC)cc3cn2)cc1	-	64.5	-	.	.
Cc1ccc(Nc2cnn(C34CC5CC(CC(CC(=O)O)(C5)C3)C4)c(=O)c2Cl)cc1	-	-	-	.	.
COc1ccc2c(c1)CCc1c(C(=O)N3CC4(C)CC3CC(C)(C)C4)noc1-2 (stereo not given)	-	-	-	84	-
CCN(CC)CCNC(=O)c1cc2c(=O)n(CC)c3ccccc3c2s1	-	-	-	-	-
OCc1ccccc1-c1cnc2sc(NCc3ccc(F)cc3)nn12	.	.	-	.	.
COc1ccc2[nH]c(=O)c(CN(Cc3cccs3)S(=O)(=O)c3c(C)ccc4nsnc34)cc2c1	-	-	-	-	-63.9
CC1CCCN(C(=O)C2CCN(S(=O)(=O)c3ccc4c(c3)CC(C)N4C(=O)C3CC3)CC2)C1 (stereo not given)	-	-	-	-	-68
Cc1cccnc1NCc1ccc(O)c2ncccc12	-	-	-	-	-
c1ccc(-c2nc(-c3cccnc3)cs2)cc1	-	.	-	-	-
CN(CCN1CCOCC1)C(=O)C1CCC(=O)N(Cc2ccc(Cl)cc2)C1 (stereo not given)	-	.	-	.	.
CCCCOc1ccc(N2C(=O)CC(N(O)c3ccccc3)C2=O)cc1 (stereo not given)	-	-	-	107	-
COc1ccccc1NC(=O)Nc1nc(CC(=O)Nc2cccc(F)c2)cs1	-	-	-	-	-
COc1ccc(-c2nn(-c3ccccc3)cc2/C=N/NC(N)=S)cc1OC	-	-	-	-	-
CC(C)(C)NC(=O)C(c1ccc(-c2ccccc2)cc1)N(C[C@H]1CC[C@@H]([C@@H]2CC[C@H](CO)O2)O1)C(=O)c1ccccc1F (stereo not given in full)	-	.	-	.	.
CCN(CC(=O)Nc1ccc(OC)cc1)CC(=O)N1CC(=O)Nc2ccccc21	-	-	-	.	.
SMILES	DAX1 inh	AHR activator	FXN GAA850 act	HSF-1 act	HSF1 inh
COc1ccccc1/C=N\N=C(\N)c1ccccn1	-	71	-	-	-
NC1=C(c2ccccc2)C(=O)NC1=O	-	-	-	-	-
CN(C)c1nc2ccccc2c(N)c1-c1ccccc1	-	55	-	.	.
Cc1c(C(=O)OCC(=O)NC2CC2)oc2ccc(Br)cc12	-	.	-	.	.
O=C(NCCC(=O)N(CCc1ccccc1)Cc1ccccc1)c1ccc(Br)cc1	-	-	-	-	-
Cc1cc(-c2sccc2Br)nc(-n2cccc2)n1	-	.	-	72	-
Nc1nc(CSc2ncccn2)nc(Nc2ccccc2)n1	-	-	-	-	-
O=[N+]([O-])c1ccc(COc2ccccc2/C=N/O)cc1	-	-	-	-	-
COCCN=c1scc(-c2cc(OC)c(OC)c(OC)c2)n1/N=C/c1c(C)[nH]c2ccccc12	-	56	-	-	-
Cc1ccc(O)c(C(=O)c2cnc3c(c2)CN(CCC(C)C)C(=O)N3)c1	-	-	-	120	-
Cc1nn(C)cc1S(=O)(=O)Nc1ccc2c(c1)OCCO2	-	-	-	-	-63
CC(=O)NCC1=C(NC(C)=O)C2CC1C(C)(C)C2C (stereo not given)	.	-	.	-	-53
CC(C)(C)c1ccc(C(=O)NCC(=O)O)cc1	4.8	-	-	-	-
COC(=O)c1nn(-c2ccc(OC)cc2)c(=O)cc1O	-	-	-	-	-
CC1(NC(=O)Nc2cccc(Br)c2)CCS(=O)(=O)C1 (stereo not given)	5.2	-	-	.	.
COc1ccccc1C(=O)NNC(=S)NC(=O)c1sc2ccccc2c1Cl	-	48	-	-	-
Cc1cccnc1NC(=O)c1sc2ccccc2c1Cl	-	69.2	-	-	-
COc1cc(Cl)ccc1OC1(C)CCN(Cc2cccc(OC)c2OC)C1 (stereo not given)	.	.	-	.	.
O=C1N=C(N2CCOCC2)S/C1=C/c1ccc(-c2ccccc2Cl)o1	-	-	-	-	-
CCN(CC)c1ccc(C(=O)Nc2ccccc2)cc1[N+](=O)[O-]	-	53	-	-	-
Oc1ccc(-c2[nH]ncc2-c2ccc(Br)cc2)c(O)c1	6.4	.	-	-	-
CC(=O)c1ccccc1NC(=O)COC(=O)c1cc[n+]([O-])cc1	-	-	-	.	.
Cc1cccc(C)c1NC(=O)CSc1nnc(Cn2nnc(-c3ccccc3)n2)n1-c1ccccc1	-	-	-	74	-
O=C(O)CN1C(=O)/C(=C/c2ccccc2Br)Oc2ccccc21	-	-	-	70	-
COc1ccccc1NC(=O)c1cc(S(=O)(=O)N2CCOCC2)ccc1Cl	-	-	-	-	-
SMILES	DAX1 inh	AHR activator	FXN GAA850 act	HSF-1 act	HSF1 inh
N#Cc1cc(C(=O)c2ccccc2O)cn(-c2ccc(Cl)cc2)c1=O	.	-	-	-	-
CCOC(=O)c1cnc2ccccc2c1Nc1ccc2c(c1)OCCO2	-	-	-	-	-60.8
O=c1[nH]c2cc3c(cc2cc1CN(Cc1cccnc1)C(=S)NCc1ccco1)OCO3	-	66	-	-	-
CCCn1c(C)cc(C(=O)COC(=O)c2ccc[nH]c2=O)c1C	-	-	-	-	-69.9
CCNC(=S)/N=C(/Nc1ccc(OC)cc1)Nc1nc(C)cc(C)n1	.	-	-	-	-
Fc1ccc2[nH]c3c(NCCN4CCOCC4)ncnc3c2c1	-	75	-	-	-
Cc1cc(C)n2nc(C(=O)NC3CCCc4ccccc43)nc2n1 (stereo not given)	-	-	-	-	-
CN(C)CCCCNCCCNC(=O)/C=N\O	-	-	-	62.0	-
CCCCN(C)C(=O)Cn1nc(Cc2ccncc2)c2ccccc2c1=O	15	-	-	-	-
CCN(CC(=O)Nc1ccc(NC(C)=O)cc1)C(=O)CC1OC(=O)c2ccccc21 (stereo not given)	-	-	-	-	-
COc1cc(OC)cc(-c2sc3ccc(OC)cc3c2-c2ccc(O)cc2)c1	-	-	-	.	.
Cc1ccc(CSc2nnc(-c3ccccn3)n2Cc2cccs2)cc1	.	.	-	.	.
Cc1cc(Oc2nc3ccccn3c(=O)c2/C=C(\C#N)C(=O)NC2CCS(=O)(=O)C2)ccc1Cl (stereo not given)	-	-	-	60	-
Cn1cnc([N+](=O)[O-])c1S(=O)(=O)Oc1ccc(Cl)cc1	-	.	-	.	.

Assay outcomes from PubChem.
